Data published in ChEMBL document CHEMBL1157539, “Thousands of chemical starting points for antimalarial lead identification” (Nature, 2010).

Columns and labels:
Assay type in all cases: functional
Plasmodium falciparum [1] = assay: GSK_TCMDC: Inhibition of Plasmodium falciparum 3D7 in whole red blood cells, using parasite LDH activity as an index of growth. Test compounds present at 2uM
Plasmodium falciparum [2] = assay: GSK_TCMDC: Inhibition of Plasmodium falciparum Dd2 in whole red blood cells, using parasite LDH activity as an index of growth. Test compounds present at 2uM
HepG2 = assay: GSK_TCMDC: Percent inhibition of human HepG2 cell line. Test compounds present at 10uM.

Row | Structure (SMILES) | Inhibition (Plasmodium falciparum [1]) [%] | Inhibition (Plasmodium falciparum [2]) [%] | Inhibition (HepG2) [%]
1 | Cc1ccc(CC(C)NC[C@H](O)c2cccc(Cl)c2)cc1.Cl (stereo not given in full) | 96 | 47 | 15
2 | CC(=O)Nc1ccc(CN2CCC(N(C)c3ccc(NC(=O)c4cccc(C)c4)cc3)CC2)cc1.O=C(O)C(F)(F)F | 91 | 50 | 0
3 | COC(=O)c1ccc(CC(C)NCC(O)c2cccc3ccccc23)cc1 (stereo not given) | 96 | 82 | 3
4 | CCCN(CC(=O)NCCc1ccccc1)c1ccc(C#N)c2ccccc12.O=C(O)C(F)(F)F | 92 | 39 | 8
5 | O=C(Nc1ccc(Oc2ccccc2)cc1)N1CCC(CN2CCC(c3c[nH]c4ccccc34)CC2)CC1 | 100 | 59 | 53
